The values that follow come from PubChem BioAssay (Tox21).

“And” between values parts separate entries of the source, which are not always exact repeats. Identical values can stand only once. Results filed as inconclusive are left out. Where a call stands in place of a potency, no number is given. The source made the active and inactive calls. The call rests on the fitted dose curve; in most records, active means well fitted inhibition curve with a large enough effect in the repeat runs; inconclusive means weak or mixed curves; inactive means no such curve, though single readings can be large or run the other way.
Potency means the concentration at half of the fitted maximal effect.

The nature of the assay: qHTS assay to identify small molecule antagonists of the thyroid receptor (TR) signaling pathway (AID 743065). Further: nearly all actives have a fitted effect of over 55% in size. To be noted: GH3.TRE-Luc, T3-stimulated luciferase inhibition, 23.5 h; series mostly up to 70.3 µM. In short, it runs like this:
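GH3.TRE-Luc rat pituitary cells carrying two TR response elements driving luciferase were plated for 4 h, given compound plus 1 nM T3 (final), and incubated 23.5 h at 37 C. ONE-Glo luminescence measured reporter inhibition; CellTiter-Fluor fluorescence tracked cytotoxicity.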
For the molecule `C=N[C@@H](C(=O)N[C@@H]1C(=O)N2[C@@H]1SC(C)(C)[C@@H]2C(=O)O)c1ccccc1`, the Potency entry was “inactive”. The value for `O=C(O)/C=C/C(=O)Nc1ccc(S(=O)(=O)Nc2nccs2)cc1` was “inactive”.

Take `O=c1[nH]c(=O)n([C@H]2C[C@H](O)[C@@H](CO)O2)cc1/C=C/Br`: the Potency entry is “inactive”. The value for `C[C@H](O)CN(C)C` was “inactive”. Regarding `CC(C)C[C@H](NC(=O)[C@@H](COC(C)(C)C)NC(=O)[C@H](Cc1ccc(O)cc1)NC(=O)[C@H](CO)NC(=O)[C@H](Cc1c[nH]c2ccccc12)NC(=O)[C@H](Cc1cnc[nH]1)NC(=O)[C@@H]1CCC(=O)N1)C(=O)N[C@@H](CCCN=C(N)N)C(=O)N1CCC[C@H]1C(=O)NNC(N)=O`, the Potency entry was “inactive”. The value for `NC[C@H]1O[C@H](O[C@H]2[C@H](O)[C@@H](O[C@H]3O[C@H](CO)[C@@H](O)[C@H](N)[C@H]3O)[C@H](N)C[C@@H]2N)[C@H](N)C[C@@H]1O` was “inactive”; that for `FC(F)(F)COCC(F)(F)F` was “inactive”.

Consider `NCC[C@H](O)C(=O)N[C@@H]1C[C@H](N)[C@@H](O[C@H]2O[C@H](CN)CC[C@H]2N)[C@H](O)[C@H]1O[C@H]1O[C@H](CO)[C@@H](O)[C@H](N)[C@H]1O`, for which the Potency result was “inactive”. The value for `CC(C)Cc1ccc([C@H](C)C(=O)O)cc1` was “inactive”; that for `O=P(O)(O)C(O)(Cn1ccnc1)P(=O)(O)O` was “inactive”. The value for `NCC(O)CC(=O)O` (stereo unspecified) was “inactive”; that for `CNCC(=O)N[C@@H](CCCN=C(N)N)C(=O)N[C@H](C(=O)N[C@@H](Cc1ccc(O)cc1)C(=O)N[C@H](C(=O)N[C@@H](Cc1cnc[nH]1)C(=O)N1CCC[C@H]1C(=O)N[C@@H](C)C(=O)O)C(C)C)C(C)C` was “inactive”; that for `CCC(NC(C)C)C(O)c1ccc(O)c(O)c1` (stereo unspecified) was “inactive”. For `CCCOC(=O)c1ccc(O)cc1` the value was “inactive”; for `CC12CCC(C[N+](C)(CCC[N+](C)(C)C)C1)C2(C)C` (stereo unspecified), “inactive”; for `COc1ccc(/C=N/NC(=O)c2ccncc2)c(C(=O)O)c1OC`, “inactive”. Consider `CC(=NCc1ccccc1)c1ccccc1O`, for which the Potency entry was “inactive”. In the case of `C[C@H](NCCc1ccc(O)cc1)[C@H](O)c1ccc(O)cc1`, the Potency entry is “inactive”.

As for `CCCC(CCC)C(=O)OC1C[C@H]2CC[C@@H](C1)[N+]2(C)C` (stereo partly specified), the Potency result was “inactive”. For `NC(=O)[C@H]1O[C@@H](O)[C@H](O)[C@@H](O)[C@@H]1O` the value was “inactive”. Turning to `CCCCCCCCCCCCCC(=O)OCC(COP(=O)([O-])OCC[N+](C)(C)C)OC(=O)CCCCCCCCCCCCC` (stereo unspecified), the Potency result is “inactive”.

Consider `CCN(CC)C(=O)c1cccnc1`, for which the Potency result was “inactive”. The value for `NC(=S)NS(=O)(=O)c1ccc(N)cc1` was “inactive”; that for `c1ccc2cc3c4ccccc4c4ccccc4c3cc2c1` was “inactive”; that for `C[S+](CC[C@H](N)C(=O)O)C[C@H]1O[C@@H](n2cnc3c(N)ncnc32)[C@H](O)[C@@H]1O` (stereo partly specified) was “inactive”.

Regarding `CC(C)(C)C(=O)OCC(=O)[C@H]1CC[C@H]2[C@@H]3CCC4=CC(=O)CC[C@]4(C)[C@H]3CC[C@]12C`, the Potency result is “inactive”.

For the molecule `CC(=O)Nc1ccc(OC(C)=O)cc1`, the Potency result was “inactive”. Regarding `C=CC(N)CCC(=O)O` (stereo unspecified), the Potency result was “inactive”.

With `Cc1c(N)nc([C@H](CC(N)=O)NC[C@H](N)C(N)=O)nc1C(=O)N[C@H](C(=O)N[C@H](C)[C@@H](O)[C@H](C)C(=O)N[C@H](C(=O)NCCc1nc(-c2nc(C(=O)NCCCCN=C(N)N)cs2)cs1)[C@@H](C)O)[C@@H](O[C@@H]1O[C@@H](CO)[C@@H](O)[C@H](O)[C@@H]1O[C@H]1O[C@H](CO)[C@@H](O)[C@H](OC(N)=O)[C@@H]1O)c1cnc[nH]1`, the Potency was 3.76 µM (active) and 841 nM (active). The value for `CCOC(=O)COc1ccc2c(=O)cc(-c3ccccc3)oc2c1` was “inactive”. For `NC(=O)CC[C@@H]1NC(=O)[C@H](Cc2ccccc2)NC(=O)[C@H](Cc2ccc(O)cc2)NC(=O)[C@@H](N)CSSC[C@@H](C(=O)N2CCC[C@H]2C(=O)N[C@@H](CCCN=C(N)N)C(=O)NCC(N)=O)NC(=O)[C@H](CC(N)=O)NC1=O` the value was “inactive”.
